Measured values: PubChem BioAssay (Tox21)
Records with an inconclusive call do not appear. Entries that show only a call come without a potency. Unmarked numbers belong to inactive results. The source made the active and inactive calls. Calls follow the shape of the full dose curve.

Experiment: qHTS assay for small molecule agonists of the p53 signaling pathway - cell viability (AID 651633);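 also: p53RE-bla HCT reporter cells with a stable beta-lactamase p53 reporter; nearly all actives have a fitted effect of over 30% in size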
Details: p53RE-bla HCT-116 viability, ATP luminescence, 16 h; series mostly up to 83.3 µM
Text: National Center for Advancing Translational Sciences [NCATS]
NIH Chemical Genomics Center [NCGC]
U.S. Environmental Protection Agency [EPA]
National Institutes of Environmental Health Sciences [NIEHS]
National Toxicology Program [NTP]
U.S. Food and Drug Administration [FDA]
p53, a tumor suppressor protein, is activated following cellular insult, including DNA damage and other cellular stresses. The activation of p53 regulates cell fate by inducing DNA repair, cell cycle arrest, apoptosis, or cellular senescence. The activation of p53, therefore, is a good indicator of DNA damage and other cellular stresses. […] The activation of the reporter gene under culture conditions can be detected by fluorescence intensity. This cell line was used to screen the Tox21 compound library in a 1536-well plate format and to identify agonists that activate the p53 signaling pathway.
Tox21 Assay Protocol Summary:
The p53RE-bla cells were dispensed at 4,000 cells/5 ul/well in 1536-well black wall/clear bottom plates using a Multidrop dispenser. After the assay plates were incubated at a 37 C/5% CO2 incubator for 5 hours, 23 nL of compounds dissolved in DMSO, positive controls or DMSO only was transferred to the assay plate by a pin tool. The plates were incubated at 37 C for 16 hours. After 1 uL of LiveBLAzerTM B/G FRET substrate was added using a Flying Reagent Dispenser, the plates were incubated at room temperature for 2 hours, and fluorescence intensity was measured by an Envision plate reader.
For cell viability readout that measures cytotoxicity, 4 ul/well of CellTiter-Glo reagent was added into the assay plates using a Flying Reagent Dispenser. After 30 min incubation at room temperature, the luminescence intensity in the plates was measured using a ViewLux plate reader.

SMILES | Potency | activity change, negative = cytotoxicity
CCOC(OCC)OCC | inactive | 
O=C(O)c1ccc2cc(O)ccc2c1 | inactive | 
c1ccc(-c2ccc(-c3ccccc3)cc2)cc1 | inactive | 
CCCCCCCCC(=O)OCC(C)OC(=O)CCCCCCCC (stereo not given) | inactive | 
CC(C)(C(=O)O)c1ccc(C(O)CCCN2CCC(C(O)(c3ccccc3)c3ccccc3)CC2)cc1 (stereo not given) | inactive | 
O=C(Cl)c1cc(Cl)cc(Cl)c1 | inactive | 
O=C(O)COCC(=O)O | inactive | 
CC(C)(Cc1c[nH]c2ccccc12)NCC(O)COc1ccccc1C#N (stereo not given) | inactive | 
CCC1=C(C)CN(C(=O)NCCc2ccc(S(=O)(=O)NC(=O)NC3CCC(C)CC3)cc2)C1=O (stereo not given) | inactive | 
CC(COc1ccccc1)NC(C)C(O)c1ccc(O)cc1 (stereo not given) | inactive | 
C(/C=C/C=C/Nc1ccccc1)=Nc1ccccc1 | inactive | 
c1ccc(CCNc2nc(-c3ccccc3)cs2)cc1 | inactive | 
O=C(O)c1ccccc1-n1cc(C(=O)O)c(=O)c2cc(Nc3c(F)cc(F)cc3Cl)c(Cl)cc21 | inactive | 
Cc1cc(SC2=C(O)C[C@@](CCc3ccc(N)cc3)(C(C)C)OC2=O)c(C(C)(C)C)cc1CO | inactive | 
CCOCCn1c(N2CCCN(C)CC2)nc2ccccc21 | inactive | 
CCCCCCCCS | inactive | 
CCCCCCCCNC | inactive | 
CCCCCCCCCCCCSCCOCCO | inactive | 
O=C(OCCCCCOC(=O)c1ccccc1)c1ccccc1 | inactive | 
CCCCCCCCCCCCSC#N | inactive | 

SMILES | Potency | activity change, negative = cytotoxicity
NC(=O)c1cc[n+](CC2=C(C(=O)[O-])N3C(=O)[C@@H](NC(=O)Cc4cccs4)[C@H]3SC2)cc1 | inactive | 
O=C1c2ccccc2C(=O)c2c1ccc(O)c2O | inactive | 
CC(O)CN (stereo not given) | inactive | 
Nc1ccc(F)cc1F | inactive | 
Cc1cc(C)c(C)c(O)c1 | inactive | 
Nc1nc(Cl)nc2c1ncn2[C@H]1C[C@H](O)[C@@H](CO)O1 | inactive | 
CCOc1ccccc1O | inactive | 
COc1ccc(C(=O)c2ccc(C)cc2)c(O)c1 | inactive | 
CCCCCCCCCCCCCCCCN | inactive | 
CC(C)CC(C)(C)C | inactive | 
CC(=O)Oc1cccc2c1C(=O)c1c(OC(C)=O)cc(C(=O)O)cc1C2=O | inactive | 
O=C(O)c1cccc(C(=O)O)c1C(=O)O | inactive | 
COC(=O)C(C)(C)C | inactive | 
SCCOCCOCCS | inactive | 
CC(C)=CCC/C(C)=C/C=N/O | inactive | 
CC(C(=O)O)c1ccc(/C=C2\CCCCC2=O)cc1 (stereo not given) | inactive | 
Oc1ccc(CCNCCCCCCNCCc2ccccc2)cc1O | inactive | 
C[C@H](CN1CCCC1)C(=O)c1ccc(C(F)(F)F)cc1 | inactive | 
CCCCCCCCCCCCCCCCCCCl |  | -0.103% [at 8.08 µM]
Cc1c(Cl)cccc1[N+](=O)[O-] | inactive | 
